Screen size: about 5,500 compounds; about 2,000 (36%) were called active. Not shown: some 18% with an inconclusive outcome. Rule as the data show it: active = normalized growth mostly below about 0.91 (no sharp cut-off); inconclusive = no clear call, values can overlap the other calls; inactive = mostly above about 0.92. This is one part of the list.
Assay: chemical genetic growth profiling, strain panel (AID 1159580);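 also: tested at 20 µM; growth read once vehicle control cultures reached saturation at 30 °C; 1 = growth at the plate median or of vehicle wells; lower values mean less growth of the strain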
Conditions: S. cerevisiae deletion strains, growth OD
[1] = locus YDL101C, strain DUN1, stronger effect = lower value
[2] = locus YHR030C, strain SLT2, stronger effect = lower value

Measured: normalized growth

Cc1nc([N+](=O)[O-])cn1CC(=O)c1ccc(Cl)cc1
active: locus YGR092W, strain DBF2, stronger effect = lower value 0.416 | [2] 0.189 | locus YLR113W, strain HOG1, stronger effect = lower value 0.539
inactive: locus YAR019C, strain CDC15, stronger effect = lower value 0.973 | locus YBL105C, strain PKC1, stronger effect = lower value 0.97 | locus YBR135W, strain CKS1, stronger effect = lower value 0.982 | locus YBR136W, strain MEC1, stronger effect = lower value 0.973 | locus YBR160W, strain CDC28, stronger effect = lower value 0.984 | locus YDL017W, strain CDC7, stronger effect = lower value 0.981 | locus YDL028C, strain MPS1, stronger effect = lower value 0.969 | [1] 0.978 | locus YDL108W, strain KIN28, stronger effect = lower value 0.963 | locus YDL132W, strain cdc53, stronger effect = lower value 0.976 | locus YDL214C, strain PRR2, stronger effect = lower value 0.927 | locus YDR052C, strain DBF4, stronger effect = lower value 0.964 | locus YDR054C, strain cdc34, stronger effect = lower value 0.973 | locus YDR226W, strain ADK1, stronger effect = lower value 0.972 | locus YDR477W, strain SNF1, stronger effect = lower value 0.938 | locus YER123W, strain YCK3, stronger effect = lower value 0.782 | locus YER133W, strain GLC7, stronger effect = lower value 0.94 | locus YFL009W, strain cdc4, stronger effect = lower value 0.982 | locus YFL029C, strain CAK1, stronger effect = lower value 0.971 | locus YFR003C, strain YPI1, stronger effect = lower value 0.979 | locus YFR019W, strain FAB1, stronger effect = lower value 0.901 | locus YFR028C, strain CDC14, stronger effect = lower value 0.98 | locus YGR040W, strain KSS1, stronger effect = lower value 0.94 | locus YGR052W, strain FMP48, stronger effect = lower value 1.03 | locus YHR079C, strain IRE1, stronger effect = lower value 1.05 | locus YHR082C, strain KSP1, stronger effect = lower value 1.04 | locus YHR205W, strain SCH9, stronger effect = lower value 0.964 | locus YIL147C, strain SLN1, stronger effect = lower value 0.96 | locus YJL095W, strain BCK1, stronger effect = lower value 1.02 | locus YJL128C, strain PBS2, stronger effect = lower value 0.906 | locus YJL157C, strain FAR1, stronger effect = lower value 0.922 | locus YJR016C, strain ILV3, stronger effect = lower value 0.97 | locus YJR066W, strain TOR1 (second series), stronger effect = lower value 0.898 | locus YJR066W, strain TOR1, stronger effect = lower value 1.04 | locus YKL048C, strain ELM1, stronger effect = lower value 0.966 | locus YKL067W, strain YNK1, stronger effect = lower value 0.947 | locus YKL101W, strain HSL1, stronger effect = lower value 0.954 | locus YKL193C, strain SDS22, stronger effect = lower value 0.969 | locus YKL203C, strain TOR2, stronger effect = lower value 1.02 | locus YLR133W, strain CKI1, stronger effect = lower value 0.962 | locus YLR403W, strain SFP1, stronger effect = lower value 0.941 | locus YML070W, strain DAK1, stronger effect = lower value 0.904 | locus YMR001C, strain CDC5, stronger effect = lower value 0.976 | locus YMR205C, strain PFK2 (second series), stronger effect = lower value 0.966 | locus YMR277W, strain FCP1, stronger effect = lower value 0.964 | locus YNL006W, strain LST8, stronger effect = lower value 0.983 | locus YNL020C, strain ARK1, stronger effect = lower value 0.959 | locus YNL161W, strain CBK1, stronger effect = lower value 0.971 | locus YNL183C, strain NPR1, stronger effect = lower value 1 | locus YNL207W, strain RIO2, stronger effect = lower value 0.965 | locus YNL222W, strain SSU72, stronger effect = lower value 0.977 | locus YNL307C, strain MCK1 (second series), stronger effect = lower value 0.967 | locus YOL078W, strain AVO1, stronger effect = lower value 0.969 | locus YOL136C, strain PFK27, stronger effect = lower value 0.927 | locus YOR061W, strain CKA2, stronger effect = lower value 0.94 | locus YOR119C, strain RIO1, stronger effect = lower value 0.985 | locus YOR231W, strain MKK1, stronger effect = lower value 1 | locus YOR329C, strain SCD5, stronger effect = lower value 0.977 | locus YPL031C, strain PHO85, stronger effect = lower value 0.949 | locus YPL153C, strain RAD53, stronger effect = lower value 0.916 | locus YPL204W, strain HRR25, stronger effect = lower value 0.921 | locus YPL209C, strain IPL1, stronger effect = lower value 0.984 | locus YPL256C, strain CLN2, stronger effect = lower value 1.01 | locus YPR025C, strain CCL1, stronger effect = lower value 0.985 | locus YPR106W, strain ISR1, stronger effect = lower value 0.982 | locus YPR111W, strain DBF20, stronger effect = lower value 0.989 | strain NNK1, stronger effect = lower value 0.979 | strain TSCII, stronger effect = lower value 0.969

CCn1cc([N+](=O)[O-])nc1C
inactive: locus YAL013W, strain DEP1, stronger effect = lower value 1 | locus YBR229C, strain ROT2, stronger effect = lower value 1.02 | [1] 1.03 | locus YDR150W, strain NUM1, stronger effect = lower value 1.03 | locus YEL061C, strain CIN8, stronger effect = lower value 0.981 | locus YGR078C, strain PAC10, stronger effect = lower value 1.02 | [2] 1.05 | locus YHR087W, strain rtc3, stronger effect = lower value 0.975 | locus YJR043C, strain POL32, stronger effect = lower value 1.06 | locus YJR075W, strain HOC1, stronger effect = lower value 1 | locus YKL190W, strain CNB1, stronger effect = lower value 1 | locus YLR039C, strain RIC1, stronger effect = lower value 0.987 | locus YLR058C, strain SHM2 (second series), stronger effect = lower value 0.998 | locus YLR085C, strain ARP6, stronger effect = lower value 0.982 | locus YLR262C, strain YPT6, stronger effect = lower value 0.979 | locus YML094W, strain GIM5, stronger effect = lower value 0.968 | locus YMR219W, strain ESC1, stronger effect = lower value 0.983 | locus YMR263W, strain SAP30, stronger effect = lower value 1.01 | locus YNL128W, strain TEP1, stronger effect = lower value 1.02 | locus YNL153C, strain GIM3, stronger effect = lower value 1.02 | locus YNL298W, strain CLA4 (second series), stronger effect = lower value 1 | locus YNL322C, strain KRE1, stronger effect = lower value 0.997 | locus YNR030W, strain Alg12, stronger effect = lower value 0.976 | locus YPL055C, strain LGE1, stronger effect = lower value 1.01 | locus YPL241C, strain CIN2, stronger effect = lower value 1.02 | locus YPR135W, strain CTF4, stronger effect = lower value 1.05
